An excerpt weighted towards active compounds, which were near 2.2% of everything screened.
LGR2 inh: inhibitors of bursicon-induced LGR2 CRE-luciferase signal, primary screen, cell-based, HEK293, CRE-luciferase reporter, bursicon stimulation | AID 720647, 2013 | bursicon-stimulated, 4 h | inhibition, % at 9.99 µM | Drosophila bursicon receptor LGR2 (rickets) | hit rate 0.35% among 380,000;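 active = drop in luminescence signal, shown as inhibition above about 50% in the replicate tests, limit read from the data, passing the limit was not always enough; inconclusive = probably only some replicates passing the limit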;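 note: agonist challenge used bursicon conditioned medium at about half maximal strength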
PAX8 inh HTS: inhibitors of PAX8-driven TPO luciferase reporter, primary screen, RMG-I cells, single concentration; AID 652154, 2013; SteadyGlo, 24 h; hit rate 1.2% among 360,000; inhibition, % at 12.6 µM;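 active = mean replicate inhibition at least 60% with every replicate also reaching 60%; inconclusive = only one of the two criteria is met; inactive = mean below 60% and not all replicates reaching 60%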;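 note: luciferase light reporting Pax8 driven TPO promoter activity; plate controls were median of neutral control wells for no effect and mitoxantrone controls for full effect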
EBV LMP1 NFkB: EBV LMP1-driven NF-kappaB luciferase reporter inhibitors, primary screen, cell-based, luminescence, single point | hit rate 0.69% among 350,000 | LMP1-induced NF-kappaB luciferase reporter cells | inhibition, % at 12.5 µM; in the data active = inhibition above about 41%; inconclusive = no clear call, values can overlap the other calls;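 note: 0% = neutral control wells and 100% = reference inhibitor control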
MITF TRPM1 inh: inhibitors of MITF-dependent TRPM1 promoter reporter, primary screen, cell-based, SK-MEL-5, single point, luciferase; SK-MEL-5 TRPM1 promoter luciferase, 24 h; inhibition, % at 12.5 µM; hit rate 0.83% among 330,000; AID 488899, 2010;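 active = mean inhibition across replicates of 60% or more, whatever share of single replicates reaches that level; inconclusive = some that reach 60%, reason not given; inactive = mean inhibition across replicates below 60%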
Shn3 inh set2: reduction of Shn3 3'UTR firefly luciferase signal, primary screen, Schnurri-3 inhibitor project, cell-based, Clone20 osteoblasts, set 2. Clone20 osteoblast Shn3 3'UTR firefly luciferase, 24 h. inhibition, % at 12.5 µM. hit rate 0.52% among 360,000. AID 588674, 2011;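 active = mean inhibition of at least 75% with every replicate also reaching 75%; inconclusive = mean inhibition at least 75% but some replicate below; inactive = mean inhibition below 75%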;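 note: 0% = median of neutral control wells and 100% = pilot-screen positive control compound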
EWS-Fli block: EWS/Fli-driven NR0B1 reporter inhibitors, primary screen, A673 cells, NR0B1 luciferase, luminescence, MLPCN library | viability-normalised | inhibition, % at 12.6 µM | hit rate 0.67% among 350,000 | AID 651661, 2012;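 active = mean inhibition of at least 50% after viability correction, with every replicate also passing that limit; inconclusive = mean reaches 50% but only one of two replicates passes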;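 note: firefly luciferase signal divided by Alamar Blue viability fluorescence both relative to DMSO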
* = called active by the depositor; u = inconclusive; x = no result given.

SMILES	LGR2 inh	PAX8 inh HTS	EBV LMP1 NFkB	MITF TRPM1 inh	Shn3 inh set2	EWS-Fli block
CC(=O)N1CCCCN2[C@H](C1)[C@@H](c1ccc(-c3cccc(C)c3)cc1)[C@@H]2CO	10	-6	x	x	x	-17
CC(C)C[C@]1(c2ccccc2)ON(c2ccccc2C(F)(F)F)C1=O	-5	9	-1	1	-2	2
COC(=O)C1=CO[C@@H](C)[C@H]2CN3CCc4c([nH]c5ccccc45)[C@@H]3C[C@H]12	x	9	78*	2	19	-10
C[C@H](CO)N1C[C@H](C)[C@H](CN(C)Cc2ccc(C(=O)Nc3ccccc3N)cc2)OCCCC[C@H](C)Oc2ccc(N(C)C)cc2C1=O	x	-19	x	x	x	9
C[C@H](CO)N1C[C@H](C)[C@@H](CN(C)Cc2ccncc2)OCCCC[C@H](C)Oc2ccc(N(C)C)cc2C1=O	15	-9	x	x	x	-4
CCC(=O)N1CC2(CCN(Cc3ccc(Cl)cc3)CC2)c2c([nH]c3cc(OC)ccc23)[C@H]1CO	4	x	x	x	x	-7
O=C(c1ccco1)n1c(=S)nc2ccccn21	-28	x	-34	-30	-152	x
Cc1ccc(S(=O)(=O)Nc2ccc3c(c2)CC(=O)N([C@H](C)CO)C[C@H](C)[C@@H](CN(C)Cc2ccc(Cl)c(Cl)c2)O3)cc1	14	82*	x	x	x	10
CCOC(=O)N1CCC(NC(=O)c2ccc3c(c2)N=C(CC)c2cc(C)ccc2S3)CC1	10	48	8	25	40	x
Cc1nc2ccc(-c3nc4ccc(N)cc4[nH]3)cc2[nH]1	-19	69*	29	9	-17	-19
Cn1c(=N)n(CC(=O)c2ccc(Cl)c(Cl)c2)c2ccccc21	23	57	-1	54	27	73*
Cn1c(COc2ccccc2O)[n+](C)c2ccccc21	-3	4	13	10	-13	-5
COc1ccc(C(C#N)=C2C=CC(=NO)C=C2)cc1	-10	-35	-18	-2	-14	6
CCCNC(=O)C[C@H]1C[C@@H]2c3cc(NS(=O)(=O)c4ccc(OC)cc4)ccc3O[C@@H]2[C@@H](CO)O1	7	5	x	x	x	-4
COc1ccc(-c2c[n+](CC(=O)N3c4ccccc4Sc4ccccc43)c3n2CCC3)cc1	2	76*	0	21	12	3
COc1cc(F)c(C2=CC(=O)C[C@H](c3ccc4c(c3)OCO4)C2)cc1F	-5	9	-7	7	-15	-2
CCCOc1ccc(/C=C2/C(=O)ON=C2C)cc1OCC	16	29	3	11	13	26
CCOC(=O)N=Nc1c2ccccc2c2nc3no[nH]c3nc12	101*	87*	86*	103*	100*	54*
COC(=O)[C@]12CCCCC=C1N(Cc1cccc3ccccc13)C(=O)[C@H](CC(=O)NCCC(C)C)C2	64*	12	x	x	x	-7
CO[C@@H]1CN(C)C(=O)c2cc(NC(C)=O)ccc2OC[C@@H](C)N(Cc2cccc(F)c2)C[C@H]1C	-5	-9	x	x	x	-3
CCN(CC)c1ccc(/C=N/n2nnnc2N)c(O)c1	x	x	2	-19	-32	x
CCC(=O)N1CC2(C1)[C@H](c1ccc(-c3ccc(F)cc3)cc1)[C@@H](CO)N2S(C)(=O)=O	-3	7	x	x	x	0
CC(C)(C)c1nnc(N/N=C/c2ccccc2O)n(N)c1=O	0	34	23	43	90*	x
COC(=O)N/N=C/c1ccc(-c2ccc(C)c(Cl)c2)o1	-22	-20	-11	-31	-25	-41
CC(=O)c1cccc(NC(=O)/C=C/c2ccc([N+](=O)[O-])s2)c1	15	24	-90	92*	82	48
SMILES	LGR2 inh	PAX8 inh HTS	EBV LMP1 NFkB	MITF TRPM1 inh	Shn3 inh set2	EWS-Fli block
CO[C@@H]1CN(C)C(=O)c2cc(NC(=O)C3CCC3)ccc2OC[C@@H](C)N(C)C[C@@H]1C	-11	-7	x	x	x	-1
CCCCN(CC)CCCNC(=O)c1cc2c(=O)n(CC)c3ccccc3c2s1	-25	5	-25	69*	-89	23
OC[C@@H](O)[C@@H](O)[C@H](O)[C@H](O)CO	x	-9	47*	-3	-7	-3
OC[C@@H]1[C@H](c2ccc(C#CC3CCCC3)cc2)[C@H]2CN(CCC(F)(F)F)CCCCN12	0	29	x	x	x	60*
CSCCC(NS(=O)(=O)c1ccc2c(c1)OCCO2)C(=O)N(C)Cc1ccc(C)cc1 (stereo unspecified)	10	16	3	9	14	-8
O=C(NCC[C@@H]1CC[C@H](NS(=O)(=O)Cc2ccccc2)[C@@H](CO)O1)C1CCCC1	-5	-6	x	x	x	-1
CCCCCOP(=O)(c1ccccc1)c1ccccc1	27	95*	-25	5	-3	9
Cc1cccc(S(=O)(=O)N2C[C@H](O)COC[C@H]3O[C@H](CC(=O)N4CCN(C)CC4)CC[C@@H]32)c1	2	4	x	x	x	-5
Oc1c(N=NC(=S)Nc2ccccc2F)c2ccccc2n1Cc1cccc(Cl)c1	9	3	44*	16	43	27
O=C(Nc1ccc(-c2nc3cccnc3s2)cc1)C1CCCO1 (stereo unspecified)	90*	0	65*	x	83	66*
CC(=O)O[C@H]1CC[C@@]2(C)C(=CC[C@H]3[C@@H]4CC[C@H](C(C)=O)[C@@]4(C)CC[C@@H]32)C1	-3	-1	54*	-9	87*	-5
CC(C)c1ccc(-n2cccc2/C=C2/C(=N)N3C=CSC3=NC2=O)cc1	53*	28	2	0	25	-7
Oc1c(CN2CCN(c3ccccn3)CC2)cc(Cl)c2cccnc12	x	x	40	84*	81	x
C[C@@H]1CN([C@@H](C)CO)S(=O)(=O)c2ccc(C#C[C@@H](C)O)cc2O[C@H]1CN(C)Cc1ccc(-c2ccccc2)cc1	2	92*	x	x	x	44
C[C@H]1CCCCO[C@@H](CN(C)Cc2ccc3c(c2)OCO3)[C@@H](C)CN([C@@H](C)CO)C(=O)c2cc(NS(=O)(=O)c3ccccc3)ccc2O1	-14	18	x	x	x	2
O=C(c1cc(S(=O)(=O)NCc2ccco2)ccc1Br)N1CCOCC1	7	3	71*	6	-6	6
CCN1C/C(=C\c2cccc([N+](=O)[O-])c2)C(=O)/C(=C/c2cccc([N+](=O)[O-])c2)C1	24	55	91*	93*	95*	82*
Oc1c(Cl)cc(CN2CCCCC2)c2cccnc12	x	x	63*	64*	84	x

Screens from PubChem BioAssay.
